Inconclusive results are not listed. The source made the active and inactive calls. The call rests on the fitted dose curve; in most records, active means well fitted inhibition curve with a large enough effect; inconclusive means small, poorly fitted or top-dose-only effect; inactive means flat fitted curve, though single readings scatter.
Columns and labels:
Assay in all cases: qHTS profiling for inhibitors of Plasmodium falciparum proliferation (AID 504749); further: nearly all actives have a fitted effect of over 60% in size
Details in all cases: P. falciparum in erythrocytes, SYBR Green DNA, 72 h; series mostly up to 28.7 µM
CP268 = test system: CP268
Method in brief: (§1)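 In a 72 h erythrocytic culture (37 C, humidified, 5% CO2) at 2.5% hematocrit and 0.3% starting parasitemia, compounds were tested; SYBR Green I in detergent lysis buffer stained parasite DNA overnight.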

CP269 = test system: CP269
Method in brief: as §1

CP286 = test system: CP286
Method in brief: as §1

CP291 = test system: CP291
Method in brief: as §1

CP297 = test system: CP297
Method in brief: as §1

CP305 = test system: CP305
Method in brief: as §1

CP315 = test system: CP315
Method in brief: as §1

CP325 = test system: CP325
Method in brief: as §1

CP329 = test system: CP329
Method in brief: as §1

CP335 = test system: CP335
Method in brief: as §1

DFO2036 = test system: DFO2036
Method in brief: as §1

DIV14 = test system: DIV14
Method in brief: as §1

DIV17 = test system: DIV17
Method in brief: as §1

DIV30 = test system: DIV30
Method in brief: as §1

Dd2 = test system: Dd2
Method in brief: as §1

ECU = test system: ECU
Method in brief: as §1

FAB9 = test system: FAB9
Method in brief: as §1

GB4 = test system: GB4
Method in brief: as §1

HB3 = test system: HB3
Method in brief: as §1

ICS = test system: ICS
Method in brief: as §1

Measured: Potency
Potency means the concentration at half of the fitted maximal effect.

Nc1ncn([C@@H]2O[C@H](CO)[C@@H](O)[C@H]2O)c(=O)n1
inactive: all assays above

O=C(CCNNC(=O)c1ccncc1)NCc1ccccc1
inactive: all assays above

CC(C)(Oc1ccc(CCNC(=O)c2ccc(Cl)cc2)cc1)C(=O)O
inactive: all assays above

CN(C)C(=O)Oc1cccc([N+](C)(C)C)c1
inactive: all assays above

CSc1ccc(C(=O)c2[nH]c(=O)[nH]c2C)cc1
inactive: all assays above

NC(=O)c1cn(Cc2c(F)cccc2F)nn1
inactive: all assays above

Cc1scc2c1N(C(=O)CN1CCN(C)CC1)c1ccccc1NC2=O
inactive: all assays above

Cc1cc(C)c(/C=C2\C(=O)Nc3ccccc32)[nH]1
not listed: ICS
inactive: all other assays above

NC/C=C/C(=O)O
inactive: all assays above

C[N+](C)(C)CCCCCCCCCC[N+](C)(C)C
active: CP268 4.78 µM | CP269 3.38 µM | CP286 4.47 µM | CP291 3.38 µM | CP297 4.78 µM | CP305 4.26 µM | CP315 4.26 µM | CP325 3.38 µM | CP329 3.38 µM | CP335 1.9 µM | DFO2036 4.47 µM | DIV14 1.07 µM | DIV17 1.69 µM | DIV30 4.26 µM | Dd2 3.16 µM | ECU 10 µM | FAB9 5.01 µM | GB4 3.01 µM | HB3 1.58 µM | ICS 2.24 µM

CN(C)C(=O)Oc1ccc[n+](C)c1
inactive: all assays above

O=C(O)CCCCCCCC(=O)O
inactive: all assays above

COc1ccc([C@@H]2Sc3ccccc3N(CCN(C)C)C(=O)[C@@H]2OC(C)=O)cc1
inactive: all assays above

Cc1ccc(=O)n(-c2ccccc2)c1
inactive: all assays above

CN=C(NC#N)NCCSCc1nc[nH]c1C
inactive: all assays above

COc1cc2c(cc1OC)-c1cc(=Nc3c(C)cc(C)cc3C)n(C)c(=O)n1CC2
active: CP268 1.51 µM | CP269 4.78 µM | CP286 2 µM | CP291 2.13 µM | CP297 5.36 µM | CP305 3.79 µM | CP315 6.75 µM | CP325 4.26 µM | CP329 4.78 µM | CP335 4.26 µM | DFO2036 3.55 µM | DIV14 3.01 µM | DIV17 3.38 µM | DIV30 6.01 µM | Dd2 7.94 µM | ECU 5.01 µM | FAB9 3.98 µM | GB4 2.69 µM | HB3 7.08 µM | ICS 1.78 µM

NC(=O)N1c2ccccc2C=Cc2ccccc21
inactive: all assays above

CCCCNC(=O)NS(=O)(=O)c1ccc(C)cc1
inactive: all assays above

O=c1[nH]c(=O)n([C@H]2C[C@H](O)[C@@H](CO)O2)cc1Br
inactive: all assays above

CCN(CC)CCNC(=O)c1ccc(NC(C)=O)cc1
inactive: all assays above

CCn1ccnc1CC1COc2ccccc2O1 (centres undefined)
inactive: all assays above

C[N+](C)(C)CCOC(N)=O
inactive: all assays above

CC(N=C(NC#N)Nc1ccncc1)C(C)(C)C (centres undefined)
inactive: all assays above

C[N+](C)(C)CCOC(=O)CCC(=O)OCC[N+](C)(C)C
inactive: all assays above

NC(Cc1ccc(Cl)cc1)C(=O)O (centres undefined)
inactive: all assays above
